# In the supplement of paper PMC8728848:
# The sample as a whole holds a higher share of the strongest signals than the screen did.
# Experiments:
# Assay in all cases: glycan array binding signal (z-score within array); higher = stronger binding
# Conditions in all cases: glycan notation: IUPAC condensed, linker removed
# [1] = molecular target: Fuc(a1-2)Gal(b1-3)GlcNAc(b1-2)Man(a1-3)[Fuc(a1-2)Gal(b1-3)GlcNAc(b1-2)Man(a1-6)]Man(b1-4)GlcNAc(b1-4)[Fuc(a1-6)]GlcNAc
# Procedure, shortened: (§1)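 The Consortium for Functional Glycomics database supplied 3228 glycan arrays, of which those lacking an available protein sequence were dropped. The binding signal, a within-array Z-score, was averaged across arrays of the same protein sequence and across linkers. Negative scores can be read as non-binding.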
# [2] = molecular target: Fuc(a1-2)Gal(b1-4)Glc6S
# Procedure, shortened: as §1
# [3] = molecular target: Fuc(a1-2)[Gal(a1-3)]Gal(b1-4)GlcNAc(b1-2)Man(a1-3)[Fuc(a1-2)[Gal(a1-3)]Gal(b1-4)GlcNAc(b1-2)Man(a1-6)]Man(b1-4)GlcNAc(b1-4)GlcNAc
# Procedure, shortened: as §1
# [4] = molecular target: Fuc(a1-2)[GalNAc(a1-3)]Gal(b1-4)GlcNAc(b1-2)Man(a1-3)[Fuc(a1-2)[GalNAc(a1-3)]Gal(b1-4)GlcNAc(b1-2)Man(a1-6)]Man(b1-4)GlcNAc(b1-4)GlcNAc
# Procedure, shortened: as §1
# [5] = molecular target: Fuc(a1-2)[GalNAc(a1-3)]Gal(b1-4)[Fuc(a1-3)]GlcNAc
# Procedure, shortened: as §1
# [6] = molecular target: Fuc(a1-3)[Gal(b1-4)]GlcNAc(b1-4)Gal(b1-4)[Fuc(a1-3)]GlcNAc(b1-4)Gal(b1-4)[Fuc(a1-3)]GlcNAc
# Procedure, shortened: as §1
# [7] = molecular target: Fuc(a1-3)[Gal3S(b1-4)]GlcNAc6S
# Procedure, shortened: as §1
# [8] = molecular target: Gal(a1-3)Gal(b1-3)[Fuc(a1-4)]GlcNAc(b1-2)Man(a1-3)[Gal(a1-3)Gal(b1-3)[Fuc(a1-4)]GlcNAc(b1-2)Man(a1-6)]Man(b1-4)GlcNAc(b1-4)GlcNAc
# Procedure, shortened: as §1
# [9] = molecular target: Gal(b1-3)GalNAc
# Procedure, shortened: as §1
# [10] = molecular target: Gal(b1-3)GalNAc(a1-3)[Fuc(a1-2)]Gal(b1-4)Glc
# Procedure, shortened: as §1
# [11] = molecular target: Gal(b1-3)GalNAc(b1-4)Gal(b1-4)Glc
# Procedure, shortened: as §1
# [12] = molecular target: Gal(b1-3)GlcNAc(b1-2)Man(a1-3)[Gal(b1-3)GlcNAc(b1-2)Man(a1-6)]Man(b1-4)GlcNAc(b1-4)GlcNAc
# Procedure, shortened: as §1
# [13] = molecular target: Gal(b1-3)[Fuc(a1-4)]GlcNAc
# Procedure, shortened: as §1
# [14] = molecular target: Gal(b1-4)GlcNAc(b1-2)Man(a1-3)Man(b1-4)GlcNAc(b1-4)GlcNAc
# Procedure, shortened: as §1
# [15] = molecular target: Gal(b1-4)GlcNAc(b1-2)[Gal(b1-4)GlcNAc(b1-4)]Man(a1-3)[Gal(b1-4)GlcNAc(b1-2)[Gal(b1-4)GlcNAc(b1-6)]Man(a1-6)]Man(b1-4)GlcNAc(b1-4)GlcNAc
# Procedure, shortened: as §1
# [16] = molecular target: Gal(b1-4)GlcNAc(b1-2)[Gal(b1-4)GlcNAc(b1-4)]Man(a1-3)[GlcNAc(b1-4)][Gal(b1-4)GlcNAc(b1-2)Man(a1-6)]Man(b1-4)GlcNAc(b1-4)GlcNAc
# Procedure, shortened: as §1
# [17] = molecular target: Gal(b1-4)GlcNAc(b1-3)Gal(b1-4)[Fuc(a1-3)GlcNAc(b1-6)]Gal(b1-4)Glc
# Procedure, shortened: as §1
# [18] = molecular target: Gal6S(b1-4)GlcNAc6S
# Procedure, shortened: as §1
# [19] = molecular target: Glc(a1-6)Glc(a1-6)Glc
# Procedure, shortened: as §1
# [20] = molecular target: Glc(b1-4)Glc
# Procedure, shortened: as §1
# [21] = molecular target: GlcA(b1-3)GlcNAc
# Procedure, shortened: as §1
# [22] = molecular target: GlcNAc(a1-4)Gal(b1-4)GlcNAc(b1-3)Gal(b1-4)GlcNAc
# Procedure, shortened: as §1
# [23] = molecular target: GlcNAc(a1-4)Gal(b1-4)GlcNAc(b1-3)Gal(b1-4)[Fuc(a1-3)]GlcNAc(b1-3)Gal(b1-4)[Fuc(a1-3)]GlcNAc
# Procedure, shortened: as §1
# [24] = molecular target: GlcNAc(b1-2)Man(a1-3)[GlcNAc(b1-2)Man(a1-6)]Man(b1-4)GlcNAc(b1-4)[Fuc(a1-6)]GlcNAc
# Procedure, shortened: as §1
# [25] = molecular target: GlcNAc(b1-2)[GlcNAc(b1-4)]Man(a1-3)[GlcNAc(b1-4)][GlcNAc(b1-2)Man(a1-6)]Man(b1-4)GlcNAc(b1-4)GlcNAc
# Procedure, shortened: as §1
# [26] = molecular target: GlcNAc(b1-3)Man
# Procedure, shortened: as §1
# [27] = molecular target: GlcNAc(b1-3)[GlcNAc(b1-6)]GalNAc
# Procedure, shortened: as §1
# [28] = molecular target: Man(a1-3)[Man(a1-6)]Man
# Procedure, shortened: as §1
# [29] = molecular target: Man(a1-6)Man
# Procedure, shortened: as §1
# [30] = molecular target: Neu5Ac(a2-3)Gal(b1-3)GalNAc(b1-3)Gal(a1-4)Gal(b1-4)Glc
# Procedure, shortened: as §1
# [31] = molecular target: Neu5Ac(a2-3)Gal(b1-3)GalNAc(b1-4)[Neu5Ac(a2-3)]Gal(b1-4)Glc
# Procedure, shortened: as §1
# [32] = molecular target: Neu5Ac(a2-3)Gal(b1-4)GlcNAc(b1-3)Gal(b1-4)[Fuc(a1-3)]GlcNAc
# Procedure, shortened: as §1
# [33] = molecular target: Neu5Ac(a2-3)Gal(b1-4)[Fuc(a1-3)]GlcNAc(b1-3)GalNAc
# Procedure, shortened: as §1
# [34] = molecular target: Neu5Ac(a2-6)Gal(b1-4)GlcNAc(b1-3)GalNAc
# Procedure, shortened: as §1
# [35] = molecular target: Neu5Ac(a2-6)GalNAc
# Procedure, shortened: as §1
# [36] = molecular target: Neu5Ac(a2-8)Neu5Ac
# Procedure, shortened: as §1
# [37] = molecular target: Neu5Ac(a2-8)Neu5Ac(a2-8)Neu5Ac(a2-3)[GalNAc(b1-4)]Gal(b1-4)Glc
# Procedure, shortened: as §1
# [38] = molecular target: Neu5Ac(a2-8)Neu5Ac(a2-8)Neu5Ac(a2-8)Neu5Ac(a2-3)[GalNAc(b1-4)]Gal(b1-4)Glc
# Procedure, shortened: as §1
# [39] = molecular target: Neu5Ac9Ac(a2-6)Gal(b1-4)GlcNAc
# Procedure, shortened: as §1
binder,measurement,setting,value
Tectonin 2 (Laccaria bicolor) (protein) MPWKGISGSLSRISAGSVTNVWGVNAANNIYRYTGDDAKPWVQIPGALTDIGAAADGTVWGVNAAGNIYRYVWDSNHWTQIKGALKRISAGSRTNVWGVNAGGAIYRYTGDDANPWVQIPGVLSDIGAGADGTVWGVNAAGEIYRYTGDQGDPNHWVKIPGALSAISAGIKTNVWGVNSANNIYTSTGDDKNPWLGIGGSLVDIGAGTDGVVWGVNAGGGIYRWIRD,glycan array binding signal (z-score),[1],-0.069
same,glycan array binding signal (z-score),[2],-0.349
same,glycan array binding signal (z-score),[3],9.62
same,glycan array binding signal (z-score),[4],-0.16
same,glycan array binding signal (z-score),[5],-0.145
same,glycan array binding signal (z-score),[6],-0.16
same,glycan array binding signal (z-score),[7],0.299
same,glycan array binding signal (z-score),[8],-0.008
same,glycan array binding signal (z-score),[9],-0.212
same,glycan array binding signal (z-score),[10],-0.46
same,glycan array binding signal (z-score),[11],-0.123
same,glycan array binding signal (z-score),[12],0.354
same,glycan array binding signal (z-score),[13],-0.348
same,glycan array binding signal (z-score),[14],-0.226
same,glycan array binding signal (z-score),[15],-0.038
same,glycan array binding signal (z-score),[16],0.732
same,glycan array binding signal (z-score),[17],-0.568
same,glycan array binding signal (z-score),[18],2.71
same,glycan array binding signal (z-score),[19],-0.136
same,glycan array binding signal (z-score),[20],-0.277
same,glycan array binding signal (z-score),[21],4.49
same,glycan array binding signal (z-score),[22],-0.238
same,glycan array binding signal (z-score),[23],2.15
same,glycan array binding signal (z-score),[24],0.258
same,glycan array binding signal (z-score),[25],-0.327
same,glycan array binding signal (z-score),[26],-0.371
same,glycan array binding signal (z-score),[27],-0.21
same,glycan array binding signal (z-score),[28],-0.426
same,glycan array binding signal (z-score),[29],-0.438
same,glycan array binding signal (z-score),[30],0.073
same,glycan array binding signal (z-score),[31],2.34
same,glycan array binding signal (z-score),[32],2.47
same,glycan array binding signal (z-score),[33],2.62
same,glycan array binding signal (z-score),[34],1.14
same,glycan array binding signal (z-score),[35],-0.325
same,glycan array binding signal (z-score),[36],-0.07
same,glycan array binding signal (z-score),[37],-0.445
same,glycan array binding signal (z-score),[38],2.33
same,glycan array binding signal (z-score),[39],0.77
